Assay outcomes deposited in PubChem by National Center for Advancing Translational Sciences (NCATS).
The list is not random: actives were taken first. Their share in the collection is about 4.6%.
TRb SRC2 PPI: TRbeta-SRC2 interaction inhibition | TRbeta-SRC2 peptide binding, fluorescence polarization; receptor liganded with 1 µM T3 | AID 1469 | Potency, µM (highest dose often 106 µM), inactives show at the top dose activity change, negative = inhibition, most hits filed as inhibitors | P10828 | hit rate 0.065% among 280,000;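 note: potency is the fitted concentration of half-maximal effect; plate controls were bound peptide for no effect and peptide without receptor for full effect; nearly all actives have a fitted effect of over 50% in size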
Target sequence (P10828 whole entry, looked up): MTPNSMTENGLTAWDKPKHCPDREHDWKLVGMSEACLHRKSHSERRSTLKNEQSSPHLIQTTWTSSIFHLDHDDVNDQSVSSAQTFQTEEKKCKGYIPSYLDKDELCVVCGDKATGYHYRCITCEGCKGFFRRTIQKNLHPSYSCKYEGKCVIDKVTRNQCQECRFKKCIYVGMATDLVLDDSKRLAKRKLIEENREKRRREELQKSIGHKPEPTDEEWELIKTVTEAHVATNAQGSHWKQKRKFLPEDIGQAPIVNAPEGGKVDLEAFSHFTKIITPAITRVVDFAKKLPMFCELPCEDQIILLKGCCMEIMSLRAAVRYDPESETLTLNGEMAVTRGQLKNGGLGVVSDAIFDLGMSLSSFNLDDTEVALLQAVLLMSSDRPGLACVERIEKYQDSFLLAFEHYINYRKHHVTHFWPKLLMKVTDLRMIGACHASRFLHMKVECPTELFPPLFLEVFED
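Human TRb ligand-binding domain (0.6 uM) is mixed with 20 nM Texas Red SRC2 peptide and 1 uM T3; after compound addition and 5 hr at ambient temperature, polarization is measured and normalized to unbound and bound controls.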
PNC assembly inh: inhibitors of perinucleolar compartment assembly. hit rate 3.1% among 140,000. activity change (PNC), negative = inhibition, % at 10 µM. AID 2417. PC3M PTB-GFP, PNC prevalence imaging, 16 h; active compounds read low;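 active = readout at or below -70, meaning at least 70% loss of cells showing the perinucleolar compartment, a nuclear body marking cancer cells; inconclusive = readout between -30 and a set limit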;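 note: plate controls were DMSO wells for no effect and camptothecin positive control wells for full effect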
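Compounds are pinned in duplicate onto adhered PC3M cells stably expressing GFP-tagged PTB and incubated 16 h at 37 C. Cells are then fixed, nuclei stained with Hoechst, and PNC-positive cells counted.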
Tau FP inhib: blocks human tau fibril formation measured by polarization; K18 P301L tau heparin fibrillization, Alexa594 FP, 6 h; Potency, µM (titrated, usually from 57.7 µM), inactives show at the highest dose activity, negative = inhibition, actives largely listed as inhibitors; hit rate 0.39% among 280,000; AID 1468; note: potency is the fitted concentration of half-maximal effect; nearly all actives have a fitted effect of over 55% in size
Target sequence (P10636 561-689 P618L limits assumed): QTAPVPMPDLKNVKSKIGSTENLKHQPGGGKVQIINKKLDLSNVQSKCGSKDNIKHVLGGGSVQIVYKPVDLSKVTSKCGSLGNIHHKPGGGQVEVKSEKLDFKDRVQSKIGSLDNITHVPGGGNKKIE
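Heparin (20 uM) drove fibril formation of recombinant tau K18 P301L, 15 uM unlabeled with 0.24 uM Alexa 594 label, for 6 hr at 37 C in 100 mM sodium acetate pH 7. Fluorescence polarization (555/632 nm) read 1 hr after 30 uM ThT.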
Tau ThT inhib: inhibitors of human tau fibril formation, thioflavin T binding; recombinant tau K18 P301L, heparin-induced fibrillization, ThT fluorescence; hit rate 2.1% among 270,000; P10636; Potency, µM (titrated, usually from 57.4 µM), inactives show at the highest dose activity, negative = inhibition, actives largely listed as inhibitors; note: potency is the fitted concentration of half-maximal effect; nearly all actives have a fitted effect of over 55% in size
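Heparin-induced (20 uM) aggregation of recombinant human K18 P301L tau, 15 uM unlabeled with 0.24 uM labeled, pH 7 acetate buffer, 6 hr at 37 C with compound. Fibrils quantified by 30 uM ThT fluorescence after 1 hr ambient incubation.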
TR SRC2 fluor cs: counter-screen for TRb-SRC2 inhibitors: fluorescence interference | TRb/SRC2 Texas Red total fluorescence interference | Potency, µM (doses to about 106 µM), for inactives: at the highest dose fluorescence change, negative = quenching | hit rate 0.29% among 280,000 | AID 1479; active = well fitted curve in either direction with a large enough effect; inconclusive = small, poorly fitted or top-dose-only effect; note: potency is the fitted concentration of half-maximal effect
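Human TRβ ligand-binding domain (0.6 uM) and Texas Red SRC2 peptide (20 nM) in Tris buffer with 1 uM T3 and 5% DMSO were incubated with pinned compound for 5 hr at ambient temperature. Total fluorescence was computed as S + 2P (555/632 nm).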
Tau fluor counter: counter-screen for tau fibril formation inhibitors | tau K18 P301L (four-repeat tau fragment) Alexa594 fluorescence, heparin fibrillization | Potency, µM (top dose mostly 57.7 µM), for inactives: at the highest dose activity change, negative = decrease | hit rate 0.93% among 280,000; note: potency is the fitted concentration of half-maximal effect; nearly all actives have a fitted effect of over 55% in size
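Human K18 P301L tau (15 uM unlabeled plus 0.24 uM Alexa 594-labeled, final) in 100 mM sodium acetate pH 7 was mixed with compound and 20 uM heparin and incubated 6 hr at 37 C.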
An asterisk follows results filed as active; ? = inconclusive; . = no result shown; ! = a repeat was not active; [ ] = dose if it differs, or a comment. Unless noted, calls come from the whole dose curve; as a rule, active = well fitted curve in the direction sought with a large enough effect; inconclusive = small, poorly fitted or top-dose-only effect, or another doubt; inactive = no such curve, though single readings can be large; an effect the other way counts as inactive or inconclusive. Unless noted, % is set by controls: 0 for no effect and ±100 for the full control effect.

SMILES	TRb SRC2 PPI	PNC assembly inh	Tau FP inhib	Tau ThT inhib	TR SRC2 fluor cs	Tau fluor counter
CC1=NOC(=O)/C1=C\c1ccc(-c2cc(Cl)ccc2Cl)o1	-1%	-16	-1%	?	-2%	-29%
Cc1cccc(Cn2c(C(=O)OC(C)C)cc3c2ccn3C)c1	?	?	?	35µM*	-1%	?
CCOC(=O)c1c(-c2cccs2)csc1NC(=O)c1ccco1	-7%	-100*	-2%	1%	-2%	2%
Cc1cc(C)n2nc(C(=O)NC3CCCc4ccccc43)nc2n1 (stereo not given)	0%	.	-5%	-5%	0%	0%
Cn1ccc2cc(NC(=O)Nc3cccnc3)ccc21	-8%	.	?	?	-6%	14µM*[quencher]
COc1ccc(OC)c(/C=C2\SC(=S)N(Cc3cccnc3)C2=O)c1	-2%	24	-6%	?	2%	-18%
CCOc1ccc(CCNC(=O)C(CC)n2nc(C)c3c(C)n(-c4ccccc4)nc3c2=O)cc1 (stereo not given)	2%	.	7%	-3%	-9%	2%
COc1cccc(N)c1	0%	.	.	.	-2%	.
O=C(c1ccccc1)N1CCN(c2ccc([N+](=O)[O-])c(NCc3cccnc3)c2)CC1	4%	-26	4%	16µM*	2%	-8%
COC(=O)c1c(NC(=O)c2ccccc2N(C)S(=O)(=O)c2ccccc2)sc2c1CCCC2	5%	-108*	0%	1%	0%	-8%
CCN1CCN(C(=O)CN(CCc2ccccc2)S(C)(=O)=O)CC1	3%	?	-6%	-7%	2%	-6%
C/C(=N\Nc1nc(N)cc(Cl)n1)c1ccc(Cl)c(Cl)c1	-2%	.	-4%	?	-2%	-15%
CC1(OC(=O)C2CCCC2)C(=O)C=C2C=C(c3ccsc3)N(Cc3ccccc3)C=C2C1=O (stereo not given)	4%[11.2 µM]	.	?	10µM*!	8%[11.2 µM]	-5%[11.6 µM]
Cc1cccc(C(=O)Oc2ccccc2/C=N/Nc2ccc([N+](=O)[O-])cc2)c1	-3%	?	7%	?	6%	4µM*[quencher]
Cc1cccc[n+]1C1C(c2ccc([N+](=O)[O-])cc2)C(C#N)=C(C(=C=[N-])C#N)NC1(O)C1CC1 (stereo not given)	2%	.	8%	?	0%	-14%
COC(=O)c1ccc(NC(=O)CN2C(=O)CSC2=O)cc1	-7%	3	-2%	?	-1%	-1%
Cn1c2ccccc2c2cc(C(=O)NNS(=O)(=O)c3ccc(F)cc3)sc21	0%	-88*	6%	-26%	1%	-26%
Cc1ccc(NC(=O)CSc2nc3ccccc3c3nc4ccccc4n23)cc1	-9%	-108*	-13%	-15%	-4%	-15%
COc1cccc(C2(c3cccc(OC)c3)CC2C(=O)Nc2ccccc2Cl)c1 (stereo not given)	2%	-82*	-13%	-14%	0%	-28%
O=C(COC(=O)c1ccc(Cl)c(S(=O)(=O)N2CCN(c3ccc(F)cc3)CC2)c1)Nc1cccc(Cl)c1	-3%	?	?	-2%	-2%	?
Cc1[nH]c2ccccc2c1Cc1nnc(SCc2ccccc2)o1	5%	4	?	?	-2%	18µM*[quencher]
O=C(CNS(=O)(=O)/C=C/c1ccccc1)OCC(=O)N1CCC(Cc2ccccc2)CC1	-5%	-107*	10%	?	-1%	-11%
Nc1ccc(S(N)(=O)=O)cc1N	3%	.	-17%	13µM*	-1%	?
O=[N+]([O-])/C(C(Cl)=C(Cl)Cl)=C(\Sc1ccccc1)N1CCCCC1	5%	.	?	25µM*	-1%	-25%
CCn1c2ccccc2c2nnc(N3CCN(c4ccc(F)cc4)CC3)nc21	-8%	.	-2%	-8%	-23%	-8%
SMILES	TRb SRC2 PPI	PNC assembly inh	Tau FP inhib	Tau ThT inhib	TR SRC2 fluor cs	Tau fluor counter
COCCNC(=O)Cn1nc(C(F)(F)F)c(Br)c1C	0%	42	0%	11%	2%	11%
COc1cc(/C=N/n2c(-c3n[nH]c4c3CCC4)n[nH]c2=S)cc(OC)c1O	5%	.	-1%	0%	-6%	-2%
CCOC(=O)N1CCN(c2c(-c3ccc(C)c(C)c3)c(=O)c2=O)CC1	-4%	-100*	4%	0%	-4%	-1%
CC(C)CC(C(=O)Nc1oc(-c2ccccc2)c(-c2ccccc2)c1C#N)N1C(=O)c2ccccc2C1=O (stereo not given)	-11%	0	-5%	4%	0%	-13%
CCCCN(CCCNC(=O)c1cc(Nc2ccc(OC)c(OC)c2)nc2ccccc12)Cc1ccccc1	2%	.	15%	?	0%	13µM*[quencher]
COC(=O)c1c(NC(=O)CN2CCC3(O)CCCCC3C2c2ccc(OC)cc2OC)sc(C)c1C (stereo not given)	?	58	0%	9%	100µM*[quencher]	3%
Nc1cc2c(cc1[N+](=O)[O-])OCO2	4%	.	-2%	?	-3%	-15%
CC(/C=C1\SC(=S)N(CCCC(=O)Nc2ccc(C(=O)O)cc2)C1=O)=C\c1ccccc1	-1%	-7	-12%	14µM*	1%	-14%
O=C(COC(=O)c1cc(-c2cccs2)nc2ccccc12)NC1CCS(=O)(=O)C1 (stereo not given)	2%	.	?	-19%	-3%	?
Cc1ccn2c(=O)nc(SCc3cccc(C(F)(F)F)c3)nc2c1	11%	.	15%	-9%	-1%	-8%
COc1ccc(NC(NC(=O)c2ccc(OC)cc2)C(Cl)(Cl)Cl)cc1 (stereo not given)	0%	-3	?	-9%	-3%	?
O=C(COc1ccccc1Cl)Nc1nnc(S(=O)(=O)N2CCCC2)s1	-3%	.	-1%	?	-1%	?
CCC(=O)Nc1nc(C)c(-c2csc(Nc3ccccn3)n2)s1	-2%	.	?	14µM*	-2%	?
Nc1cccc2c1C(=O)N(C(=O)/C=C/c1cccc(Br)c1)C2=O	4%	.	?	25µM*	-2%	-24%
O=C(COc1ccccc1)Nc1ccc(S(=O)(=O)Nc2ncccn2)cc1	2%	.	-3%	3%	0%	4%
Cc1[nH]n(C(N)=S)c(=O)c1N=Nc1cc(-c2ccc(Br)cc2)[nH]n1	-3%	.	3%	2.2µM*	-16%	?
O=c1oc(-c2ccc([N+](=O)[O-])cc2)nc2ccc(O)cc12	2%	.	-6%	13µM*	-6%	?
CCCN1C=CC(=C/C=C(\C#N)C(=O)OCC)C=C1	-15%	-8	9%	?	-4%	-3%
O=S(=O)(NN1CCOCC1)c1ccc(Cl)s1	0%	.	?	?	-2%	-5%
Cc1ccc(C)c(N=C2NC(=O)CS2)c1	-4%	?	1%	5%	-7%	4%
